According to PubChem BioAssay (NCI):
Compounds without any hit were thinned out: in the full panel of roughly 83,000, 20% have a hit.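 Testing used 96-well plates and a 48-hour single-concentration exposure. Example: -40 means 40% of the starting cells died.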 Unmarked numbers belong to inactive results. Calls of active or inactive are those of the source. The calls were made as follows: active = growth percent below 10; inactive = the rest.

These compounds were tested on HL-60(TB) leukemia (assay: NCI-60 one-dose screen, 48 h (100 = growth as untreated, 0 = no growth, -100 = all killed)). Conditions: 10 µM unless noted.

In the case of COc1cc2ncnc(Oc3ccc(NC(=O)Nc4ccc(CN5CCOCC5)c(C(F)(F)F)c4)c4ccccc34)c2cc1OC, the growth is reported as -23% (active).
In the case of CN(C)CCN(C)CC(C)(C)C(=O)/C=C/c1ccc(Cl)cc1, the growth is reported as 0.343% (active).
In the case of Cc1nc2ccccc2c(/C=C/c2ccc(F)cc2)c1C(=O)/C=C/c1ccccc1, the growth is reported as 7.37% (active).
With CCN(CC)CCOc1ccc(Nc2ncc3cc(-c4c(Cl)cccc4Cl)c(=O)n(CCOC)c3n2)cc1 the growth was -19.2% (active).
For N#Cc1nc(-c2ccccc2)oc1S(=O)(=O)NCC(c1ccc(Cl)cc1)N1CCCCC1 (stereo not given), the growth was 8.18% (active).
COc1cc2c(=O)n(CCN)c3c4cc5c(cc4ccc3c2cc1OC)OCO5 was tested, and the growth was -64.9% (active).
For O=C1c2ccccc2C(=O)c2sc(Nc3cccc(Cl)c3)nc21, the growth was -18.7% (active).
For CC1OC2CC(=O)OC2C2=C1C(=O)c1c(O)c3c(c(O)c1C2=O)C1CC(O)C3(O)C(C)O1 (stereo not given), the growth was -26.7% (active).
With COc1cc(Cl)c(C)cc1NC(=O)c1cc2ccccc2cc1O the growth was 9.27% (active).
For CCCCCCCCc1ccc(CCC(N)(CO)CO)cc1, the growth was -14.1% (active).
With N#Cc1c(NC(=O)c2cccc(C(F)(F)F)c2)sc2c1CCC(=O)C2 the growth was -8.73% (active).
In the case of Cn1c(/C=C(\C#N)c2cccc(C(F)(F)F)c2)nc2c(N3CCOCC3)nc(Cl)nc21, the growth is reported as -25.2% (active).

Going from O=C(C[n+]1ccccc1Cl)c1ccc2c(c1)CCCC2 to CC(=O)C[n+]1ccccc1Sc1ccc(Cl)cc1, the growth falls from 79.2% to 28.4%.

Compared with O=C(O)c1c([N+](=O)[O-])cnc2ccccc12, COC(=O)c1ccc(NC(=O)CSc2nc(-c3ccc(F)cc3)nc3ccccc23)cc1 is higher in growth: 92.4% for the first, 94.3% for the second.

Compared with CC(=O)NCNC(C)=O, CCn1c(Sc2nnc(NC(C)=O)s2)nc2c1c(=O)n(C)c(=O)n2C is higher in growth: 113% for the first, 124% for the second.

Compared with O=CCCCOCc1ccccc1, CC1CN(C(C)C)C(=S)N(c2ccccc2)C1=O (stereo not given) is higher in growth: 100% for the first, 113% for the second.

First: C(=N\Nc1ncnc2sc3c(c12)CCNC3)/c1cccc2ccccc12
Second: NS(=O)(=O)c1ccc(-n2ncc3c(N/N=C/c4ccccc4)ncnc32)cc1
The growth of the first is higher: 99.1% for the first, 83.1% for the second.

Compared with Nc1cc(N)c(N=Nc2ccc(S(=O)(=O)O)cc2)cc1N=Nc1ccc(-c2ccc(N=Nc3ccc(O)c(C(=O)O)c3)cc2)cc1, NS(=O)(=O)c1ccc(N=Nc2c(O)n(Cc3ccccc3)c3ccc(Cl)cc23)cc1 is lower in growth: 111% for the first, 95% for the second.

First: Cc1cc(Cl)ccc1OC(C)C(=O)Nc1nnc(C2CC2)s1 (stereo not given)
Second: C/C(=N/NC(N)=S)c1sc(Nc2cccc(Cl)c2)nc1C
The growth of the first is higher: 108% for the first, 65% for the second.

First: O=C(CSc1nc2ccc([N+](=O)[O-])cc2[nH]1)Nc1ccc(Br)cc1
Second: O=C(CNc1ccc(Cl)cc1)Nc1ccc(-c2nc3ccccc3s2)cc1
The growth of the first is lower: 39.4% for the first, 71% for the second.

Compared with CN(C)c1ccc(C(C#N)(c2ccccc2)c2ccc(N(C)C)cc2)cc1, C=CC(CC(c1ccccc1)(c1ccccc1)c1ccccc1)N(CC)CC (stereo not given) is higher in growth: 61.9% for the first, 71.5% for the second.

Compared with Nn1c(CN2CCN(c3cc4c(cc3F)c(=O)c(C(=O)O)cn4C3CC3)CC2)n[nH]c1=S, OCCN1CCN(c2cc(-c3cccc(OC(F)(F)F)c3)nc3ccc(N4CCCC4)cc23)CC1 is lower in growth: 101% for the first, 62.8% for the second.

First: CNC=O
Second: CCCOC(=O)C1(O)CCCC1
The growth of the first is lower: 89.6% for the first, 107% for the second.

Compared with CN(C)CCCn1c2c(c3cc(-c4ccco4)ccc3c1=O)C(=O)c1ccccc1-2, Cc1c(Cl)cccc1NCN1C(=O)c2ccccc2C1=O is higher in growth: 93.1% for the first, 113% for the second.

First: Oc1c(C(Nc2ccccc2)c2ccccc2)ccc2cccnc12 (stereo not given)
Second: Nc1c(Cl)cc2c(c1Br)C(=O)c1ccccc1C2=O
The growth of the first is lower: 15.7% for the first, 70.7% for the second.

Compared with N#CC1(O)CCCCC1, CC(=O)N[C@H](C(=O)N[C@@H](CCCNC(=N)N)C(=O)N[C@@H](CCCCN)C(=O)N[C@@H](CCCNC(=N)N)C(=O)N[C@]1(C)CCCCCC/C=C\CCC[C@@](C)(C(=O)N[C@@H](CCCNC(=N)N)C(=O)N[C@@H](CCC(=O)O)C(=O)N[C@@H](CC(C)C)C(=O)N[C@H](C(=O)N[C@@H](CCC(=O)O)C(N)=O)C(C)C)NC(=O)[C@H](CCC(N)=O)NC(=O)[C@H](CC(C)C)NC(=O)[C@H](CC(C)C)NC(=O)[C@H](CCCNC(=N)N)NC(=O)[C@H](CCCNC(=N)N)NC(=O)[C@H](CC(C)C)NC1=O)C(C)C is lower in growth: 104% for the first, 15.9% for the second.
